Bioassay records as filed in PubChem.
MMP13 inh: blocks human MMP13 activity; MMP-13 fTHP FRET cleavage, Mca fluorescence; P45452; 65,000 compounds, 0.07% hits; inhibition, % at 4 µM; AID 570;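 active means inhibition above the mean of compound-free control plate wells plus 3 SD, cut at about 14% in these data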;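 further: 0% = DMSO wells and 100% = wells with reference MMP-13 inhibitor after basal subtraction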
Hsp90 block: displaces geldanamycin probe from tumor Hsp90; NCI-N417 lysate Hsp90, Cy3B-geldanamycin FP displacement; inhibition, % at 30 µM; P07900; 64,000 compounds, 0.35% hits;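 active means inhibition above 50%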;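 further: 0% = tracer plus lysate wells and 100% = tracer alone without lysate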
ROCK2 inh: inhibitors of human Rho kinase 2. O75116. purified ROCK2, Kinase-Glo ATP depletion luminescence. inhibition, % at 6 µM. 60,000 compounds, 0.35% hits;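 active means inhibition above the screen-wide mean inhibition plus 3 SD, cut at about 18% in these data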;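 further: plate controls were DMSO wells for no effect and Y-27632 control wells after no-enzyme background subtraction for full effect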
mHtt clearance: mutant huntingtin protein clearance | inhibition, % at 1.5 µM | AID 853 | HeLa Exon1htt(103Q)mCFP, aggregate imaging; zero = plate's median compound well | 47,000 compounds, 0.42% hits;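 active means inhibition of aggregate fluorescence above about 70%, also judged a hit by eye on the cell image, limit read from the data, passing the limit was not always enough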;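 further: cells exposed to compound for three days before fixation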
SKBR3 24h inh: SK-BR-3 proliferation inhibitors; SK-BR-3 viability, CellTiter-Glo ATP luminescence, 24 h; stronger effect = lower value; viability, % at 10 µM; 41,000 compounds, 0.47% hits;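 active means viability at or below the median of all test compounds minus 3 SD, in both replicates if run twice, cut at about 45% in these data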;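 further: 100% = median untreated cell wells and 0% = median positive control drug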
PKA kinase inh: inhibitors of human protein kinase A. P17612. PKA Kemptide phosphorylation, Kinase-Glo ATP luminescence. inhibition, % at 6 µM. 65,000 compounds, 0.1% hits. AID 524;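 active means inhibition above the screen-wide mean inhibition plus 3 SD, cut at about 21% in these data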
Numbers without * were called inactive; / = no result given. Most compounds without a hit are left out; they make up all but 0.97% or so of the library.

SMILES	MMP13 inh	Hsp90 block	ROCK2 inh	mHtt clearance	SKBR3 24h inh	PKA kinase inh
Oc1cc2c(cc1O)C(c1ccccc1)CNCC2 (stereo unspecified)	/	64.4*	/	/	/	/
Cc1onc(-c2ccccc2Cl)c1C(=O)Nc1ccc2c(c1)OCO2	-3.5	0.6	3.5	/	/	-2.7
O=C(O)CCC(=O)Nc1nnc(C(F)(F)F)s1	3.3	3.8	-4.4	/	40.4*	4.4
CC(C)(C)OC(=O)n1ccc2c(NCCCN)ncnc21	/	-0.7	/	/	/	/
O=c1[nH]c(CN2CCN(CCO)CC2)nc2ccccc12	-0.9	-1.1	-3.4	76.6*	85.1	-8.9
COc1cc(C2c3c(oc4c(C)cc(C)cc4c3=O)C(=O)N2Cc2cccnc2)ccc1O (stereo unspecified)	31.9*	4.6	-1.3	/	34.8*	-0.8
O=C(CC1(O)C(=O)Nc2ccc(Br)cc21)c1ccc2c(c1)OCO2 (stereo unspecified)	2.7	-20.6	0.8	6.5	98.8	1.5
O=C(CSC1=NCCS1)Nc1nc2c(s1)CCCC2	1.8	-11.0	-1.7	/	42.5*	-3.2
CC(C)CNS(=O)(=O)c1ccc(CCC(=O)Nc2ccc3c(c2)OCCO3)cc1	/	/	/	-45.6	/	/
CS(=O)(=O)N(CC(=O)N1CCCC1)c1ccc(OCc2ccccc2)cc1	0.6	0.0	2.2	78.0*	111.9	3.4
O=C(CN1CCC(O)(c2ccccc2F)CC1)NCCc1c[nH]c2ccccc12	-2.0	-1.5	-2.4	/	91.3	-4.5
C[C@H](Cc1ccccc1)Nc1ncnc2c1ncn2[C@@H]1O[C@H](CO)[C@H](O)C1O (stereo partly specified)	/	1.6	/	/	/	/
COc1cc(NC(C)CCCNC(C)C)c2ncccc2c1OC (stereo unspecified)	/	36.0	/	/	/	/
CNC(=O)CN(c1cccc(Br)c1)S(C)(=O)=O	2.1	-0.5	9.2	39.9	77.6	7.9
COc1cc(Cn2c(-c3nonc3N)nc3ccccc32)ccc1C	-8.5	1.3	-1.8	-188.7	35.5*	-3.6
c1ccc(Cn2ncc3c2ncn2c(-c4ccncc4)nnc32)cc1	3.0	-0.3	14.2	/	92.8	76.5*
CCC(=O)N1CCN(c2ccc(NC(=O)c3cc4ccccc4o3)cc2Cl)CC1	3.5	2.8	9.7	/	91.3	-0.9
CCc1nnc(NC(=O)c2ccc(S(=O)(=O)N(CCOC)CCOC)cc2)o1	4.7	2.3	1.5	19.8	35.0*	10.2
CC(OC(=O)c1cccs1)C(=O)NCc1cccs1 (stereo unspecified)	-3.5	92.3*	4.0	/	89.3	8.6
COC(=O)c1ccc(COc2ncnc3c(Cl)cc(Cl)cc23)o1	4.8	-1.4	-0.9	27.7	/	5.4
O=C(c1ccccc1)c1ccc2nc[nH]c2c1	-1.6	0.9	32.9*	44.9	96.4	13.9
CCOC(=O)Cn1nnnc1CN(Cc1ccc(OC)cc1)Cc1cc2cc(CC)ccc2[nH]c1=O	-2.0	-3.5	3.9	/	94.6	-8.4
C=CCN1CCc2c(cc(O)c(O)c2Br)[C@@H](c2ccccc2)C1	/	80.6*	/	/	/	/
Nc1ccc2[nH]ncc2c1	-51.9	0.2	32.3*	/	83.9	0.3
Cc1ccc(OCCN2CCN(c3ncnc4sc(C)c(C)c34)CC2)cc1	/	/	/	-303.5	/	/
